In the library only some 9.3% were active in any assay of this set; here they are far more common.
HCV inh: inhibitors of hepatitis C virus infection; Huh7.5.1 HCVcc-Cre infection, luciferase reporter, 44 h; Potency, µM (top dose mostly 41.8 µM), most hits filed as inhibitors; actives 3.4% (n = 340,000); AID 651820
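HCVcc-Cre virus at an moi near 0.5 was added right after compound to cells cultured 4 h from seeding (1,000 cells/well). Luciferase activity was determined 44 h later, 15 min after substrate addition at RT.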
Vaccinia Venus: inhibitors of vaccinia virus (Venus reporter). Vaccinia virus Venus reporter expression, fluorescence. Potency, µM (series often up to 36.5 µM), usual class: inhibitors. actives 0.46% (n = 330,000). AID 720580; calls by dose curve; tested in A549 cells; also: nearly all actives have a fitted effect of over 30% in size
Vaccinia mCherry: inhibitors of vaccinia virus infection (mCherry reporter signal) | Vaccinia virus mCherry reporter infection, fluorescence | Potency, µM (top dose mostly 36.5 µM), usual class: inhibitors | actives 0.63% (n = 310,000) | AID 720579; calls by dose curve; tested in A549 cells; also: nearly all actives have a fitted effect of over 35% in size
HCMV antiviral: blocks human cytomegalovirus replication. activity change, negative = inhibition, % at 57.5 µM. HFF cells, HCMV-luciferase reporter, 72 h; active compounds read low. actives 4.5% (n = 410,000); in the data active = activity change below about -60%; inconclusive = no clear call, values can overlap the other calls; inactive = above about -39%
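Inhibition of viral replication was scored as loss of reporter luminescence in HFFs infected with HCMV-luciferase (MOI 1 PFU/cell) for 72 h; compounds tested at 2 doses, normalized to buffer and Salinomycin controls.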
Sm TGR block: S. mansoni TGR enzyme inhibition. Q962Y6. purified TGR, DTNB reduction, TNB absorbance 405 nm. Potency, µM (series often up to 114 µM), most hits filed as inhibitors. actives 3% (n = 360,000). AID 485364; also: nearly all actives have a fitted effect of over 60% in size
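First, TGR (20 nM dispensed) and NADPH were mixed with compound. Second, a 15 min room-temperature incubation followed. Third, further NADPH and then DTNB were added to start the reaction. Finally, TNB absorbance was monitored kinetically.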
FMDV antiviral: foot and mouth disease virus antiviral activity | FMDV antiviral cell-based qHTS | Potency, µM (series often up to 57.9 µM), actives largely listed as inhibitors | AID 1159524 | actives 1.2% (n = 410,000); calls by dose curve; tested in HEK293T cells; also: read-out not given here; nearly all actives have a fitted effect of over 45% in size
Hits are given with their value; [ ] = remark or other dose. Unless noted, calls follow the shape of the dose curve; as a rule, active = well fitted curve in the direction sought with a large enough effect; inconclusive = small, poorly fitted or top-dose-only effect, or another doubt; inactive = no such curve, though single readings can be large; an effect the other way counts as inactive or inconclusive.

O=S(=O)(NCCc1ccccc1)c1cccc2nsnc12 was read as HCV inh inactive, Vaccinia Venus inactive, Vaccinia mCherry inactive, HCMV antiviral inactive and Sm TGR block inactive.
For CCOC(=O)C1=Nc2ccccc2C1=[N+]=[N-] the results were HCV inh inconclusive, Vaccinia Venus inconclusive, Vaccinia mCherry inconclusive, HCMV antiviral -100.4, Sm TGR block inactive and FMDV antiviral inactive.
Screening COc1ccccc1C(=O)NCCC(=O)NCC(c1ccc(F)cc1)N1CCOCC1 (stereo not drawn) returned HCV inh inactive, Vaccinia Venus inactive, Vaccinia mCherry inactive, HCMV antiviral inactive, Sm TGR block inactive and FMDV antiviral inactive.
COc1ccc(Cl)cc1NC(=O)C(C)N(C)Cc1ccc(C(F)(F)F)cc1 (stereo not drawn) was read as HCV inh 14.1µM, Vaccinia Venus inactive, Vaccinia mCherry inactive, HCMV antiviral -87.4, Sm TGR block inconclusive and FMDV antiviral inconclusive.
O=C(Nc1cccc(F)c1)N1CC[C@@]2(CCCN(C(=O)c3ccco3)C2)C1 was read as FMDV antiviral inactive.
For COC(=O)c1cc(COC(=O)c2cccnc2SC)oc1C the results were HCV inh inactive, HCMV antiviral inactive, Sm TGR block inactive and FMDV antiviral inactive.
`OCCCNc1c2ccccc2nc2ccccc12` gave HCV inh 11µM, Vaccinia Venus 10µM, Vaccinia mCherry 11µM, HCMV antiviral -102, Sm TGR block inactive and FMDV antiviral inactive.
Screening CN1CCCC(CC2Oc3ccccc3Sc3ccccc32)C1 (stereo not drawn) returned HCV inh 11.2µM, Vaccinia Venus inconclusive, Vaccinia mCherry inconclusive, HCMV antiviral inconclusive, Sm TGR block inactive and FMDV antiviral inactive.
For Cc1cc(/C=C2/C(=O)NN(c3ccccc3)C2=O)c(C)n1-c1cccc(O)c1 the results were HCV inh inconclusive, Vaccinia Venus inactive, Vaccinia mCherry inactive, HCMV antiviral inconclusive, Sm TGR block inactive and FMDV antiviral 45µM.
COc1ccc(NC(=S)Nc2cccc(C(C)=O)c2)cc1OC was read as HCV inh inactive, Vaccinia Venus inactive, Vaccinia mCherry inactive, HCMV antiviral inactive, Sm TGR block inconclusive and FMDV antiviral inactive.
For N/C(=N\OC(=O)Nc1cccc(C(F)(F)F)c1)c1ccno1 the results were HCV inh inactive, HCMV antiviral inactive, Sm TGR block inactive and FMDV antiviral inactive.
For COc1cccc(/C=C/C(=O)OCC(=O)N2c3ccccc3CC2C)c1 (stereo not drawn) the results were Vaccinia Venus inactive, Vaccinia mCherry inactive, HCMV antiviral inactive and FMDV antiviral inactive.
`COc1ccc(/C=C/C(=O)Nc2ccc(-c3nnc4n3CCCCC4)cc2)c(OC)c1` gave HCV inh inconclusive, Vaccinia Venus inactive, Vaccinia mCherry inactive, HCMV antiviral -74.1, Sm TGR block inactive and FMDV antiviral inactive.
Screening CCN(CC)S(=O)(=O)c1ccc2c(c1)nc(SC(C)C(N)=O)n2-c1ccc(OC)cc1 (stereo not drawn) returned HCV inh inactive, Vaccinia Venus inconclusive, HCMV antiviral inactive, Sm TGR block inactive and FMDV antiviral inactive.
`Nc1cc(S(=O)(=O)N2CCCCC2)ccc1N1CCCCC1` gave HCV inh inactive, Vaccinia Venus inactive, Vaccinia mCherry inactive, HCMV antiviral inactive, Sm TGR block inactive and FMDV antiviral inactive.
For COc1ccc(C(O)C(CN2CCOCC2)c2ccccc2)cc1F (stereo not drawn) the results were HCV inh inactive, HCMV antiviral inactive, Sm TGR block inactive and FMDV antiviral inactive.
Screening COc1ccc(N=Nc2ccc3ccccc3c2)c(O)c1 returned HCV inh inactive, HCMV antiviral inactive, Sm TGR block inactive and FMDV antiviral inactive.
For COc1cccc(NC(=O)Nc2cc(Cl)ccc2C)c1 the results were HCV inh inactive, Vaccinia Venus inactive, Vaccinia mCherry inactive, HCMV antiviral -60.4, Sm TGR block inactive and FMDV antiviral inactive.
`OCCNc1nc(-c2cccs2)nc2ccccc12` gave Vaccinia Venus inactive and Vaccinia mCherry inactive.
For COc1cc(C(C(=O)NC2CCCC2)N(CCO)C(=O)Cn2nnc(-c3ccc(C)o3)n2)ccc1O (stereo not drawn) the results were HCV inh inactive, Vaccinia Venus inactive, Vaccinia mCherry inactive, HCMV antiviral inactive, Sm TGR block 45µM and FMDV antiviral inactive.
CN(C)S(=O)(=O)c1cccc(NC(=O)COC(=O)c2ccc3ccccc3n2)c1 was read as HCV inh inactive, HCMV antiviral inactive and FMDV antiviral inactive.
Screening Oc1cccc2ccc(/C=C/c3ccccc3Br)nc12 returned HCV inh inconclusive, Vaccinia Venus inactive, Vaccinia mCherry inconclusive, HCMV antiviral -87, Sm TGR block inactive and FMDV antiviral inactive.
`Cc1c(-c2nsc(NC(=O)c3cccs3)n2)nnn1-c1ccc(Br)cc1` gave Vaccinia Venus inconclusive, Vaccinia mCherry inactive, HCMV antiviral -92.0, Sm TGR block inactive and FMDV antiviral inactive.
`CCN(C(=O)C12CC3CC(CC(C3)C1)C2)C1CCS(=O)(=O)C1` (stereo not drawn) gave HCV inh inactive, Vaccinia Venus inactive, Vaccinia mCherry inactive, HCMV antiviral inactive, Sm TGR block inactive and FMDV antiviral inactive.
Screening Cc1ccc(NC(=O)c2c(C)oc3ccc(O)c(CN4CCCCCC4)c23)c(C)c1 returned Vaccinia Venus inactive[7.34 µM], Vaccinia mCherry inactive[7.34 µM], HCMV antiviral -64.7, Sm TGR block inactive and FMDV antiviral inactive.
`O=S(=O)(Nc1ccc(Cc2ccncc2)cc1)c1ccc(Cl)c(Cl)c1` gave HCV inh 7.94µM, HCMV antiviral inconclusive, Sm TGR block inactive and FMDV antiviral inactive.
`COCCN(C(=O)COC(=O)C1CCCCC1)c1c(N)n(Cc2ccccc2)c(=O)[nH]c1=O` gave Vaccinia Venus inactive, Vaccinia mCherry inactive, HCMV antiviral inactive and FMDV antiviral inactive.
Screening O=P1(Nc2ccc(F)cc2)COc2ccccc2OC1 returned HCV inh inactive, HCMV antiviral inactive, Sm TGR block inactive and FMDV antiviral inactive.
`O=C(COC(=O)CNC(=O)c1ccccc1F)Nc1ccc2c(c1)OCO2` gave HCV inh inactive, Vaccinia Venus inactive, Vaccinia mCherry inactive, HCMV antiviral inactive, Sm TGR block inactive and FMDV antiviral inactive.
For CC(=O)Cc1nnn(-c2cc(C)on2)n1 the results were Sm TGR block inactive.
For Oc1c(N=Nc2ccc(F)cc2)ccc2ccccc12 the results were HCV inh inactive, Vaccinia Venus inactive, Vaccinia mCherry inconclusive, HCMV antiviral inactive, Sm TGR block inactive and FMDV antiviral 14.1µM.

Screening data (PubChem)
